From PubChem BioAssay AID1159580 (chemical genetic matrix, 2015)
“And” between values parts separate entries of the source, which are not always exact repeats. Equal entries are not always repeated. Out of some 5,500 compounds screened, about 2,000 (36%) were called active. Not shown: some 18% with an inconclusive outcome. No stated cut-off is given here; in the data, active means normalized growth mostly below about 0.91 (no sharp cut-off); inconclusive means no clear call, values can overlap the other calls; inactive means mostly above about 0.92. The list shows a part of the results.

Assay: chemical genetic growth profiling, strain panel (AID 1159580);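 further: tested at 20 µM; growth read once vehicle control cultures reached saturation at 30 °C; 1 = growth at the plate median or of vehicle wells; lower values mean less growth of the strain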
Details: S. cerevisiae deletion strains, growth OD

Measured: normalized growth

CC1OC1P(=O)(O)O (stereo not given)
inactive: locus YAL021C, strain ccr4, hits give low values 1 | locus YAL026C, strain drs2, hits give low values 1.02 | locus YAL030W, strain snc1, hits give low values 0.998 | locus YAL040C, strain CLN3, hits give low values 0.959 | locus YBL061C, strain skt5, hits give low values 0.996 | locus YBR009C, strain hhf1, hits give low values 0.978 | locus YBR021W, strain FUR4, hits give low values 0.973 | locus YBR023C, strain chs3, hits give low values 0.988 | locus YBR171W, strain sec66, hits give low values 1 | locus YBR229C, strain ROT2, hits give low values 0.994 | locus YBR231C, strain swc5, hits give low values 0.992 | locus YBR279W, strain paf1, hits give low values 0.991 | locus YCL011C, strain gbp2, hits give low values 1.03 | locus YCL016C, strain dcc1, hits give low values 0.984 | locus YCL029C, strain bik1, hits give low values 0.993 | locus YCL061C, strain MRC1 (second series), hits give low values 1.01 | locus YCL069W, strain vba3, hits give low values 1 | locus YCR088W, strain abp1, hits give low values 1 | locus YDL005C, strain med2, hits give low values 0.977 | locus YDL035C, strain GPR1, hits give low values 0.991 | locus YDL040C, strain nat1, hits give low values 0.991 | locus YDL074C, strain BRE1, hits give low values 1.04 | locus YDL101C, strain DUN1, hits give low values 0.992 | locus YDL134C, strain PPH21, hits give low values 0.977 | locus YDL185W, strain tfp1, hits give low values 0.979 | locus YDL192W, strain arf1, hits give low values 0.991 | locus YDR001C, strain nth1, hits give low values 1 | locus YDR069C, strain doa4, hits give low values 0.986 | locus YDR101C, strain arx1, hits give low values 1 | locus YDR137W, strain rgp1, hits give low values 1.01 | locus YDR150W, strain NUM1, hits give low values 0.994 and 1 | locus YDR159W, strain sac3, hits give low values 0.934 | locus YDR162C, strain NBP2, hits give low values 0.987 | locus YDR195W, strain ref2 0.983 | locus YDR297W, strain sur2, hits give low values 1.01 | locus YDR318W, strain mcm21, hits give low values 0.984 | locus YDR334W, strain swr1, hits give low values 1 | locus YDR335W, strain msn5, hits give low values 0.996 | locus YDR363W, strain ESC2, hits give low values 0.974 | locus YDR388W, hits give low values 0.988 | locus YDR392W, strain spt3, hits give low values 0.892 | locus YDR502C, strain sam2, hits give low values 0.983 | locus YEL003W, strain gim4, hits give low values 1 | locus YEL037C, strain rad23, hits give low values 1 | locus YEL061C, strain CIN8 (second series), hits give low values 1 | locus YEL061C, strain CIN8, hits give low values 1 | locus YER002W, strain NOP16, hits give low values 0.978 | locus YER015W, strain faa2, hits give low values 0.981 | locus YER016W, strain bim1, hits give low values 0.974 | locus YER110C, hits give low values 0.987 | locus YER111C, strain swi4, hits give low values 1 | locus YER155C, strain BEM2 (second series), hits give low values 0.965 | locus YER155C, strain BEM2, hits give low values 0.994 | locus YER167W, strain BCK2, hits give low values 0.973 | locus YFR010W, strain ubp6, hits give low values 1 | locus YGL078C, strain dbp3, hits give low values 0.988 | locus YGL086W, strain mad1, hits give low values 1 | locus YGL167C, strain pmr1, hits give low values 0.997 | locus YGL173C, strain kem1, hits give low values 0.99 | locus YGL227W, strain vid30, hits give low values 1 | locus YGL240W, strain doc1, hits give low values 0.968 | locus YGL248W, strain PDE1, hits give low values 1.01 | locus YGL253W, strain hxk2, hits give low values 1.03 | locus YGR078C, strain PAC10, hits give low values 1.02 | locus YGR135W, strain pre9, hits give low values 0.966 | locus YGR252W, strain gcn5, hits give low values 0.982 | locus YHR013C, strain ard1, hits give low values 0.987 | locus YHR027C, strain rpn1, hits give low values 0.993 | locus YHR030C, strain SLT2, hits give low values 0.994 | locus YHR079C, strain IRE1 (second series), hits give low values 0.989 | locus YHR094C, strain hxt1, hits give low values 0.987 | locus YHR129C, strain ARP1, hits give low values 0.987 | locus YHR142W, strain chs7, hits give low values 1.01 | locus YHR200W, strain rpn10, hits give low values 0.989 | locus YIL066C, strain RNR3, hits give low values 1 | locus YIL073C, strain SPO22, hits give low values 0.944 | locus YIL125W, strain kgd1, hits give low values 0.992 | locus YIR030C, strain dcg1, hits give low values 0.985 | locus YJL092W, strain hpr5, hits give low values 1 | locus YJL095W, strain BCK1 (second series), hits give low values 0.998 | locus YJL095W, strain BCK1, hits give low values 1.01 | locus YJL115W, strain asf1, hits give low values 1 | locus YJL129C, strain trk1, hits give low values 1.01 | locus YJL134W, strain LCB3, hits give low values 0.989 | locus YJL154C, strain vps35, hits give low values 0.996 | locus YJL164C, strain tpk1, hits give low values 0.986 | locus YJL166W, strain qcr8, hits give low values 0.986 | locus YJL168C, strain set2, hits give low values 0.989 | locus YJL187C, strain SWE1 (second series), hits give low values 1.02 | locus YJR043C, strain POL32, hits give low values 1.01
